Test results reported in PubChem BioAssay (NCATS).
Records with an inconclusive call do not appear. The source made the active and inactive calls. Unless noted, calls come from the whole dose curve.

Tests used:
[1] = target: Bile acid receptor (Homo sapiens) (UniProt Q96RI1); assay: qHTS assay for small molecule antagonists of farnesoid X receptor signaling (AID 588526); note: potency is the fitted concentration of half-maximal effect
Summary of the method: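 Antagonist mode: titrated compounds tested against chenodeoxycholic acid stimulation (normalized to 50 uM CDCA and DMSO) in GeneBLAzer HEK293T cells for 16 h. Beta-lactamase read by CCF4 fluorescence; IC50 from Hill fits.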

[2] = target: Bile acid receptor (Homo sapiens) (UniProt Q96RI1); assay: qHTS assay for small molecule agonists of farnesoid X receptor signaling (AID 588527); conditions: HEK293T FXR-UAS-bla, beta-lactamase ratio, 16 h; activation: stronger effect = higher value;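 note: series mostly up to about 77 µM; 0% = vehicle basal and 100% = reference agonist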
Summary of the method: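 Quantitative HTS used FXR-UAS-bla HEK293T cells with 16 h compound incubation at 37 C. EC50 values came from concentration-response curves normalized to chenodeoxycholic acid.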

[3] = target: Peroxisome proliferator-activated receptor delta (Homo sapiens) (UniProt Q03181); assay: qHTS assay for small molecule agonists of peroxisome proliferator-activated receptor delta signaling (AID 588534);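 note: 0% = DMSO basal wells and 100% = positive control agonist at 10 µM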
Sequence of Peroxisome proliferator-activated receptor delta (Homo sapiens) (Q03181 whole entry, looked up): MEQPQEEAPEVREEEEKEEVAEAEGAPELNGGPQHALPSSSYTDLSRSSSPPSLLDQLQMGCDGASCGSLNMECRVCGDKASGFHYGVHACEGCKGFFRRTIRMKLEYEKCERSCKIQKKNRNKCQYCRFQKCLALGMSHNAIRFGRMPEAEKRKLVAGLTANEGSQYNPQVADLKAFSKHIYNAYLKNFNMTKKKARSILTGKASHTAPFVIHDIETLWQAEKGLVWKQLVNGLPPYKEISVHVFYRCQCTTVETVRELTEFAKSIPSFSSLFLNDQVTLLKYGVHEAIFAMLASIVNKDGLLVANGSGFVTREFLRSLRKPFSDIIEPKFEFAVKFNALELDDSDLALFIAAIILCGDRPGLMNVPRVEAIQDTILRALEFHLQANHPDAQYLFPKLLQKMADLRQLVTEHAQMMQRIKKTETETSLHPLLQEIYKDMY
Summary of the method: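 Cells carrying a PPAR-delta beta-lactamase reporter were treated with compounds for 18 h at 37 °C in agonist mode. CCF4 fluorescence was read after 2 h; EC50 and efficacy from Hill fits.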

[4] = target: Thyroid hormone receptor beta (Homo sapiens) (UniProt P10828); assay: qHTS assay for small molecule agonists of thyroid hormone receptor beta signaling (AID 588545)
Sequence of Thyroid hormone receptor beta (Homo sapiens) (P10828 whole entry, looked up): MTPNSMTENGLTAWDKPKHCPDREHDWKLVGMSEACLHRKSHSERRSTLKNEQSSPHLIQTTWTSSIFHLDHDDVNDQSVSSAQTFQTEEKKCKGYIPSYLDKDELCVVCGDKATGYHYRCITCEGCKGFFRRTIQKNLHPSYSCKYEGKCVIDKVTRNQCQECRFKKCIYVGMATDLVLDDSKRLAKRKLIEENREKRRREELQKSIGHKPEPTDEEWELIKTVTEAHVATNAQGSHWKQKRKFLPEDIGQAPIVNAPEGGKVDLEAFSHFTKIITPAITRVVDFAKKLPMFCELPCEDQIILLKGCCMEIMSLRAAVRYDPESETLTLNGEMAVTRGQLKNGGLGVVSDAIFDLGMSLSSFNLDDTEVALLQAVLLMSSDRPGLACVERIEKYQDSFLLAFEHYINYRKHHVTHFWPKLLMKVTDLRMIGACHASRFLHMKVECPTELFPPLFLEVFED
Summary of the method: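 In this cell-based screen, titrated compounds act on HEK 293 cells held in medium with 2% charcoal/dextran FBS, NEAA and pyruvate for 18 hrs at 37 C. Responses are expressed relative to T3 (10 nM) as 100% and basal DMSO as 0%.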

[5] = qHTS assay for small molecule activators of the nuclear factor-kappa B (NF-kB) signaling pathway (AID 651749; active = well fitted activation curve with a large enough effect in the signal ratio; the % refers to the signal ratio; note: series mostly up to about 77 µM; % of control where 0% means no effect); conditions: NF-kB-bla ME-180 cells, beta-lactamase FRET ratio, 16 h; activation: stronger effect = higher value
Summary of the method: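 NF-kB-bla ME-180 cells carrying a beta-lactamase reporter under an NF-kB response element, 2,000 cells/well, exposed to compound for 16 hr at 37C; FRET-based beta-lactamase fluorescence read-out of pathway activation.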

[6] = qHTS assay for environmental chemicals that activate the Aryl hydrocarbon Receptor (AhR) signaling pathway (AID 651777; active = well fitted curve in the direction sought with a large enough effect; an effect the other way counts as inactive or inconclusive; note: % of control where 0% means no effect; nearly all actives have a fitted effect of over 15% in size); conditions: 1A2-DRE human hepatoma cells, luciferase, 24 h; activation: stronger effect = higher value
Summary of the method: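 Luminescence read-out: One-Glo added for 30 min at RT after 24 hr compound treatment (37 C, 5% CO2) of human hepatoma cells expressing a DRE/CYP1A2 promoter–luciferase reporter; increased signal indicates AhR activation.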

[7] = target: Peroxisome proliferator-activated receptor alpha (Homo sapiens) (UniProt Q07869); assay: qHTS assay for small molecule agonists of the peroxisome proliferator-activated receptor alpha (PPARalpha) signaling pathway (AID 651778; active = well fitted curve in the direction sought with a large enough effect; an effect the other way counts as inactive or inconclusive; note: % of control where 0% means no effect); conditions: PathHunter PPARalpha complementation, chemiluminescence, 6 h; max response: stronger effect = higher value
Sequence of Peroxisome proliferator-activated receptor alpha (Homo sapiens) (Q07869 whole entry, looked up, the tested form may be a part): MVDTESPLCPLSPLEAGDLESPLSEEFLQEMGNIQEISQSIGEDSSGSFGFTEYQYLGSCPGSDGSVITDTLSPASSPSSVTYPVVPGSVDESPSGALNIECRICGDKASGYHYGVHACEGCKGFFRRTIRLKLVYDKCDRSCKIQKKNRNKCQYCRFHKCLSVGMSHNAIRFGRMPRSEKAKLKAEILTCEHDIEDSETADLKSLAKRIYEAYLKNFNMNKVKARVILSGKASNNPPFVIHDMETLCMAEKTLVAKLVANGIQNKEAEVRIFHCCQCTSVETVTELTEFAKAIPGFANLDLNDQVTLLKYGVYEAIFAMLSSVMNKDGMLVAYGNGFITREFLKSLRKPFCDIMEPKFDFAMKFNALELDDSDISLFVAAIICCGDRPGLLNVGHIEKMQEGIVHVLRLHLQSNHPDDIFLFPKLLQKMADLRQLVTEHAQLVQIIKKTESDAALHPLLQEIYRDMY
Summary of the method: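 Enzyme-fragment complementation assay in which ligand-bound PPARalpha translocates and forms an active enzyme that generates chemiluminescence. Cells were plated overnight, exposed to compound for 6 hr at 37 C, and then given detection reagent for 60 min at room temperature.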

[8] = qHTS assay for small molecule agonists of the antioxidant response element (ARE) signaling pathway measured by Nrf2-dependant transcriptional activity - cell viability counter screen (AID 720653; active = well fitted curve in the direction sought with a large enough effect in the repeat runs; an effect the other way counts as inactive or inconclusive; note: % is set by controls: 0 for no effect and ±100 for the full control effect); conditions: ARE-bla HepG2 viability, CellTiter-Glo ATP luminescence, 16 h; max response: stronger effect = lower value
Summary of the method: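 ARE-bla HepG2 cells treated with compounds for 16 h at 37C; this counter screen measures viability as intracellular ATP by CellTiter-Glo luminescence after 30 min at room temperature.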

[9] = qHTS assay for cell viability of HEK293 cells (AID 743288; active = well fitted curve in the direction sought with a large enough effect; an effect the other way counts as inactive or inconclusive; note: % is set by controls: 0 for no effect and ±100 for the full control effect; nearly all actives have a fitted effect of over 50% in size); conditions: ATP luminescence (CellTiter-Glo), 18 h; max response: stronger effect = lower value
Summary of the method: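 HEK293 parental, 2,000 cells/well; ≥5 h pre-incubation 37 C; pintool compound addition; 18 h, 37 C; CellTiter-Glo 30 min RT; luminescence read.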

[10] = qHTS assay for cell viability of the p53RE-bla HCT-116 cell line (AID 743292; active = well fitted curve in the direction sought with a large enough effect; an effect the other way counts as inactive or inconclusive; note: % is set by controls: 0 for no effect and ±100 for the full control effect; nearly all actives have a fitted effect of over 55% in size)
Summary of the method: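 Luminescent ATP quantitation (CellTiter-Glo) served as the viability read-out; reagent was added after 16 h compound exposure at 37 C and read after 30 min at room temperature. Cells: p53RE-bla HCT-116, 4,000 per well.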

[11] = target: Nuclear receptor subfamily 1 group I member 2 (Rattus norvegicus) (UniProt Q9R1A7); assay: qHTS assay for small molecule activators of the rat pregnane X receptor (rPXR) signaling pathway (AID 651751; call rule not given here; note: 0% is about no effect); conditions: rPXR reporter cells, luciferase (One-Glo), 24 h
Sequence of Nuclear receptor subfamily 1 group I member 2 (Rattus norvegicus) (Q9R1A7 whole entry, looked up): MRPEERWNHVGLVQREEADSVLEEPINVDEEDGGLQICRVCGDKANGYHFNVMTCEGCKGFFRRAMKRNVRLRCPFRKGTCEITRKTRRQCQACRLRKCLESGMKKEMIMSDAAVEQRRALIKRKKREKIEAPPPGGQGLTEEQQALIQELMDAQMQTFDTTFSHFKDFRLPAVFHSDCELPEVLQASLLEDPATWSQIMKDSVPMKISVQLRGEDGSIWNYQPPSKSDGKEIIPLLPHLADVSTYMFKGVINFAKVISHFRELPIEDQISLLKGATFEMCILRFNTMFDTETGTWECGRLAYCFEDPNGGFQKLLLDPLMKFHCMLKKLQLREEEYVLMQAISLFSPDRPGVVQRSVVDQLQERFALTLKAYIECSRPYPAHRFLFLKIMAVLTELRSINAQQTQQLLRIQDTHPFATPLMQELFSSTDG

[12] = qHTS assay for small molecule antagonists of peroxisome proliferator-activated receptor delta signaling (AID 588535; active = well fitted inhibition curve with a large enough effect in the signal ratio, with a control signal flat, not every such curve was filed as active; the % refers to the signal ratio;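 for max response: cells co-treated with a PPAR-delta agonist as stimulator during compound exposure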); conditions: HEK293T PPARd-UAS-bla, beta-lactamase FRET ratio, 18 h; 460 nm channel
Summary of the method: (§1)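 Antagonist-mode beta-lactamase reporter (GeneBLAzer PPAR-delta-UAS-bla) in HEK293T cells, 2% charcoal/dextran FBS, 4000 cells/well. Compound titrations, 18 h at 37 C; CCF4 ratio read, IC50 and efficacy from Hill fits.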

[13] = target: Peroxisome proliferator-activated receptor delta (Homo sapiens) (UniProt Q03181); assay: as above
Summary of the method: as §1

[14] = target: Vitamin D3 receptor (Homo sapiens) (UniProt P11473); assay: qHTS assay for small molecule antagonists of vitamin D receptor signaling (AID 588541);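 note: receptor activated by calcitriol during compound treatment; series mostly up to about 77 µM; % is set by controls: 0 for no effect and ±100 for the full control effect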
Sequence of Vitamin D3 receptor (Homo sapiens) (P11473 whole entry, looked up): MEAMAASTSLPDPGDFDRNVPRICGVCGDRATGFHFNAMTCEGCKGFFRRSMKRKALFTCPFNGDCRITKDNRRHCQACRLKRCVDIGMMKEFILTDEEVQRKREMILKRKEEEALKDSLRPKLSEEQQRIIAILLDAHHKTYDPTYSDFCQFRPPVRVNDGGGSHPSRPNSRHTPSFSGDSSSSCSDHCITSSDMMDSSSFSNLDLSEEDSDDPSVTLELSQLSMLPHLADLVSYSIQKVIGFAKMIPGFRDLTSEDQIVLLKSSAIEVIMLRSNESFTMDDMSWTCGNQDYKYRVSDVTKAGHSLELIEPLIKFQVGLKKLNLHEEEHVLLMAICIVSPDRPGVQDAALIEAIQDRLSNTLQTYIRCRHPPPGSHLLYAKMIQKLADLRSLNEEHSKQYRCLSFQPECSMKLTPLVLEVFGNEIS
Summary of the method: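 VDR-UAS-bla HEK293T cells in 2% charcoal-stripped FBS were stimulated with 1-alpha,25-dihydroxyvitamin D3 (3 nM final) plus compound for 16 h at 37 C. The beta-lactamase CCF4 readout was normalized to 50 nM agonist and DMSO, and Hill fits gave IC50.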

[15] = qHTS assay for small molecule antagonists of retinoid X receptor alpha signaling (AID 588546; active = well fitted inhibition curve with a large enough effect in the signal ratio, with a control signal flat, not every such curve was filed as active; the % refers to the signal ratio;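 note: cells stimulated with 9-cis-retinoic acid as agonist; % is set by controls: 0 for no effect and ±100 for the full control effect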); conditions: HEK293T RXRa-UAS-bla, beta-lactamase ratio, antagonist mode; measured here: W530 green channel, cytotoxicity proxy
Summary of the method: (§2)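 Beta-lactamase reporter inhibition, read as CCF4 fluorescence ratio (ex 405, em 460/530 nm) after 2 h at RT. HEK293T UAS-bla cells, 2500/well, were stimulated with 9-cis-RA at 500 or 100 nM final alongside test compound for 18 h at 37 C.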

[16] = target: Retinoic acid receptor RXR-alpha (Homo sapiens) (UniProt P19793); assay: as above; conditions: HEK293T RXRa-UAS-bla, beta-lactamase ratio, antagonist mode
Sequence of Retinoic acid receptor RXR-alpha (Homo sapiens) (P19793 whole entry, looked up): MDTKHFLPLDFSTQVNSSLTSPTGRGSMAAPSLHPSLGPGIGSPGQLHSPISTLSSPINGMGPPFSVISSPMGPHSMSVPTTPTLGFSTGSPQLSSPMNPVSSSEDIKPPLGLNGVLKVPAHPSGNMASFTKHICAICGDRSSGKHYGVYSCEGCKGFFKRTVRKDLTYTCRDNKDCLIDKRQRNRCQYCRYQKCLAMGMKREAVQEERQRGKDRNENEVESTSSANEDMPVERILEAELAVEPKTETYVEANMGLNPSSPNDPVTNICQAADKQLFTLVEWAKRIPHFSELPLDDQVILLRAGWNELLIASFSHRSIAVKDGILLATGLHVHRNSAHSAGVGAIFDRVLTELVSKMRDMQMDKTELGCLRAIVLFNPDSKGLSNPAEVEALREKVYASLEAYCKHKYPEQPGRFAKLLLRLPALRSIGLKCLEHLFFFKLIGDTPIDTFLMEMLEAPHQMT
Summary of the method: as §2

[17] = qHTS assay for small molecule activators of the p53 signaling pathway (AID 651743; active = well fitted activation curve with a large enough effect in the signal ratio, not every such curve was filed as active; the % refers to the signal ratio; note: series mostly up to about 92 µM; % of control where 0% means no effect); conditions: HCT-116 p53RE-bla, beta-lactamase FRET ratio, 16 h; activation: stronger effect = higher value
Summary of the method: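 p53RE-bla HCT-116 cells carrying a beta-lactamase reporter under p53 response elements were exposed to compounds for 16 hours at 37 C. Reporter activity read as fluorescence after 2 hours at room temperature with LiveBLAzer B/G FRET substrate.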

[18] = qHTS assay for small molecule agonists of the antioxidant response element (ARE) signaling pathway measured by Nrf2-dependant transcriptional activity (AID 720636; active = well fitted curve in the direction sought with a large enough effect in the repeat runs; an effect the other way counts as inactive or inconclusive;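 note: HepG2 cells with an ARE-driven luciferase reporter; % of control where 0% means no effect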)
Summary of the method: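 HepG2 ARE-luc reporter line, 1% dialyzed FBS; 6 hr attachment at 37 C, compound pinned in, 16 hr at 37 C/5% CO2; ONE-Glo, 30 min RT, luminescence read.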

[19] = target: Retinoic acid receptor RXR-alpha (Homo sapiens) (UniProt P19793); assay: qHTS assay for small molecule agonists of retinoid X receptor alpha signaling (AID 588544);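 note: 0% = DMSO basal wells and 100% = reference agonist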
[20] = target: Vitamin D3 receptor (Homo sapiens) (UniProt P11473); assay: qHTS assay for small molecule agonists of vitamin D receptor signaling (AID 588543);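 note: 0% = DMSO basal and 100% = reference agonist control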
Summary of the method: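 Reporter cells (HEK293T, VDR-UAS-bla) were seeded in medium with 2% charcoal-stripped serum and incubated 5 h, then compounds in concentration series were added for 16 h at 37 °C. Stimulation was scaled between DMSO basal and 50 nM 1α,25-dihydroxyvitamin D3.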

Sequence of Bile acid receptor (Homo sapiens) (Q96RI1 whole entry, looked up): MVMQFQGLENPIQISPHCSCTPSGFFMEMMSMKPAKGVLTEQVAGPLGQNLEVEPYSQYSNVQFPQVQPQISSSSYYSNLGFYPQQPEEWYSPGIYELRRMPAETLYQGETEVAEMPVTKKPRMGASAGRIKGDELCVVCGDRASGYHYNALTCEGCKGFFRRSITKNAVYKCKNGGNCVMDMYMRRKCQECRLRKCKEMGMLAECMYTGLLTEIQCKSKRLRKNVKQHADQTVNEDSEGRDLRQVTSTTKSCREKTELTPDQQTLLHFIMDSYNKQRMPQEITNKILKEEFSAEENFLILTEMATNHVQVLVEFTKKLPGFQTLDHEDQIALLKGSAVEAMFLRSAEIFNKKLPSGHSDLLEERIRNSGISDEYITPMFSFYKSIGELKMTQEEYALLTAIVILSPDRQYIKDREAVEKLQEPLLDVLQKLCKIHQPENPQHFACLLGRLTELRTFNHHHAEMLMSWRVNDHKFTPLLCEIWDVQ

Compound | Potency [1] | activation [2] | outcome [3] | Potency [4] | activation [5] | activation [6] | max response [7] | max response [8] | max response [9] | Potency [10] | max response [11] | max response [12] [%] | Potency [13] | Potency [14] | max response [15] [%] | max response [16] | activation [17] | Potency [18] | Potency [19] | outcome [20]
CCCCOCN(C(=O)CCl)c1c(CC)cccc1CC | inactive | -0.328% (inactive) | inactive | inactive | -3.81% (inactive) | -2.46% (inactive) | 0.0844% (inactive) | -23.8% (inactive) | -23.1% (inactive) | inactive | 3.67% (inactive) | – | – | – | – | – | – | – | – | –
COC(=O)c1ccccc1S(=O)(=O)NC(=O)Nc1nc(C)nc(OC)n1 | inactive | -2.54% (inactive) | inactive | inactive | – | -1.13% (inactive) | 5.99% (inactive) | 13.7% (inactive) | 9.36% (inactive) | – | -8.23% (inactive) | 36.9 | inactive | inactive | -10.3 | 25.6% (inactive) | 6.08% (inactive) | inactive | – | –
CC1(C)[C@H](C(=O)O[C@H](C#N)c2cccc(Oc3ccccc3)c2)[C@@H]1/C=C(\Cl)C(F)(F)F | inactive | -0.137% (inactive) | – | inactive | – | 0.227% (inactive) | -0.66% (inactive) | -24% (inactive) | -15% (inactive) | inactive | – | -6.46 | inactive | inactive | -6.94 | -28.2% (inactive) | 1.92% (inactive) | inactive | inactive | –
CCC(C)c1ccc(O)cc1 (stereo unspecified) | inactive | -4.25% (inactive) | – | inactive | -0.802% (inactive) | – | -0.201% (inactive) | – | -7.5% (inactive) | inactive | -4.44% (inactive) | – | – | – | -3.19 | -17.8% (inactive) | – | inactive | inactive | –
CC(C)N(C(=O)COc1nnc(C(F)(F)F)s1)c1ccc(F)cc1 | inactive | 0.828% (inactive) | – | inactive | -1.4% (inactive) | -0.614% (inactive) | -0.147% (inactive) | -9% (inactive) | -8% (inactive) | inactive | -3.84% (inactive) | -37.1 | inactive | – | – | – | 0.0644% (inactive) | – | – | –
CN1COCN(Cc2cnc(Cl)s2)/C1=N\[N+](=O)[O-] | inactive | – | inactive | – | 0.219% (inactive) | -0.335% (inactive) | -1.32% (inactive) | -21.4% (inactive) | -0.262% (inactive) | inactive | -0.267% (inactive) | -72.6 | inactive | inactive | -4.43 | 2.74% (inactive) | -3.46% (inactive) | inactive | inactive | inactive
CO/N=C(/C1=NOCCO1)c1ccccc1Oc1ncnc(Oc2ccccc2Cl)c1F | 35.5 µM (active) | 7.75% (inactive) | – | – | 4.67% (inactive) | – | 18.3% (inactive) | 16.2% (inactive) | 6.13% (inactive) | – | – | – | – | – | – | – | – | inactive | – | –
Clc1ccc(C2(Cn3cncn3)CC(Br)CO2)c(Cl)c1 (stereo unspecified) | inactive | – | inactive | inactive | -2.79% (inactive) | 0.536% (inactive) | 0.204% (inactive) | -3.86% (inactive) | -20.3% (inactive) | inactive | – | 30.9 | inactive | inactive | -1.33 | -17.6% (inactive) | 1.75% (inactive) | inactive | inactive | inactive
